Hits are enriched below; roughly 3.1% of the tested compounds scored in any of these assays.
p53null 32C kill – p53 null cell cytotoxicity, permissive temperature | H1299-neo p53 null cells, ATP luminescence, 24 h, 32C | Potency, µM (titrated, usually from 46.1 µM), for inactives: at the top dose activity change, negative = cytotoxicity, actives largely listed as cytotoxic | hit rate 0.62% among 55,000 | AID 903;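 note: potency is the fitted concentration of half-maximal effect; 0% = DMSO only and -100% = full killing by 100 µM tamoxifen; nearly all actives have a fitted effect of over 55% in size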
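Luminescent ATP readout gave cell viability of p53-null H1299-neo cells after a 24 h compound exposure at the permissive 32C. Titrations ran up to 46 uM, and AC50s were fitted with the standard Hill equation.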
p53null 39C kill – kills p53 null cells at the nonpermissive temperature. hit rate 0.97% among 55,000. Potency, µM (doses to about 46.1 µM), inactives show at the highest dose activity, negative = cell killing, hits mostly cytotoxic. H1299 p53-null (neo) cells, 39C, ATPlite viability, 24 h. AID 904;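 note: potency is the fitted concentration of half-maximal effect; 0% = DMSO only and -100% = full killing by 100 µM tamoxifen; nearly all actives have a fitted effect of over 50% in size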
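Temperature-shift cytotoxicity format: compound titrations on p53-null or A138V-expressing H1299 cells held 24 hr at 39C, cell ATP then measured, AC50 from Hill model.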
SKOV3 invasion – inhibitors of ovarian cancer cell adhesion and invasion in omental model; SKOV3ip1-GFP adhesion/invasion on 3D omental model, fluorescence; Potency, µM (series often up to 45.8 µM), inactives show top-dose activity change, negative = inhibition, usual class: inhibitors; hit rate 0.1% among 46,000; AID 1963576;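 note: potency is the fitted concentration of half-maximal effect; plate controls were DMSO wells for no effect and tomatine positive control wells for full effect; nearly all actives have a fitted effect of over 65% in size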
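qHTS, 4-pt dose (0.36-46 umol/L); SKOV3ip1-GFP, 1,200 cells/well, no FBS; primary omental fibroblast/mesothelial co-culture 48 h pre-grown; 2 h RT + 16 h 37 C; PBS wash, 4% PFA; GFP count 488/509 nm.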
PMP22 txn – modulators of PMP22 gene transcription in S16 Schwann cells. AID 1508649. S16 Pmp22-F2sN Schwann cells, FLuc/NLuc coincidence luminescence, 24 h. Potency, µM (series often up to 57.5 µM), inactives show at the top dose activity change, negative = inhibition, usual class: inhibitors. hit rate 2% among 43,000; active = clear falling dose curves in both reporters; inconclusive = both reporters move, but less clearly or upward; inactive = either reporter flat; the % is the NLuc reporter signal; note: potency is the fitted concentration of half-maximal effect; % is set by controls: 0 for no effect and ±100 for the full control effect
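Rat S16 Pmp22-F2sN cells, 500-1,000/well in phenol red-free DMEM + 10% FBS, compound-treated 24 h (37C, 5% CO2). Luminescence: FLuc read, Stop&Glo added, NLuc read.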
S16 F2sN tox – toxic to S16 Pmp22-F2sN Schwann cells; S16 Pmp22-F2sN Schwann cells viability, CellTiter-Glo, 24 h; Potency, µM (top dose mostly 57.5 µM), inactives show at the top dose activity change, negative = cytotoxicity, hits mostly cytotoxic; hit rate 0.48% among 43,000; note: potency is the fitted concentration of half-maximal effect; % is set by controls: 0 for no effect and ±100 for the full control effect; nearly all actives have a fitted effect of over 65% in size
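Used to flag compounds lowering reporter output through toxicity, this quantitative HTS measures ATP-based CellTiter-Glo luminescence in S16 Pmp22-F2sN Schwann cells after 24 h compound exposure at 37C.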
mTORC1 inh – inhibitors of mTORC1 signaling in Tsc2-/- p53-/- MEF cells; Tsc2-/- p53-/- MEF, phospho-rpS6 immunofluorescence/PI, 24 h; Potency, µM (top dose mostly 38.3 µM), for inactives: at the highest dose activity change, negative = inhibition, actives largely listed as inhibitors; hit rate 0.78% among 44,000; AID 493208;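 note: potency is the fitted concentration of half-maximal effect; plate controls were DMSO for no effect and rapamycin for full effect; nearly all actives have a fitted effect of over 50% in size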
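Immunofluorescence of rpS6 phosphorylation in Tsc2-/-, p53-/- MEFs after 24 h compound exposure, normalized to propidium iodide signal. Activity is expressed as % positive cells, thresholded with 7.5 nM rapamycin.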
NLuc sat counter – NanoLuc enzyme inhibition artifact for PMP22 screen. shares compounds with PMP22 txn. hit rate 4% among 690. Secreted NLuc enzyme (filtered S16 cell medium), Nano-Glo luminescence. Potency, µM (series often up to 57.5 µM), for the others: top-dose activity change, negative = inhibition, actives largely listed as inhibitors; note: potency is the fitted concentration of half-maximal effect; % is set by controls: 0 for no effect and ±100 for the full control effect
NLuc Km ctr – inhibits NanoLuc under Km conditions, PMP22 counter-screen; shares compounds with PMP22 txn; Potency, µM (series often up to 57.5 µM), for inactives: at the top dose activity change, negative = inhibition, hits mostly inhibitors; secreted NLuc enzyme, coelenterazine luminescence, Km conditions; hit rate 5% among 690; note: potency is the fitted concentration of half-maximal effect; % is set by controls: 0 for no effect and ±100 for the full control effect
FLuc counter – inhibits firefly luciferase, PMP22 counter-screen. shares compounds with PMP22 txn. purified P. pyralis FLuc, luminescence, 10 min. Potency, µM (highest dose often 57.5 µM), for inactives: at the top dose activity, negative = inhibition, actives largely listed as inhibitors. 690 tested, under 10 active. AID 1508640; note: % of control where 0% means no effect
Target sequence (P08659 whole entry, looked up): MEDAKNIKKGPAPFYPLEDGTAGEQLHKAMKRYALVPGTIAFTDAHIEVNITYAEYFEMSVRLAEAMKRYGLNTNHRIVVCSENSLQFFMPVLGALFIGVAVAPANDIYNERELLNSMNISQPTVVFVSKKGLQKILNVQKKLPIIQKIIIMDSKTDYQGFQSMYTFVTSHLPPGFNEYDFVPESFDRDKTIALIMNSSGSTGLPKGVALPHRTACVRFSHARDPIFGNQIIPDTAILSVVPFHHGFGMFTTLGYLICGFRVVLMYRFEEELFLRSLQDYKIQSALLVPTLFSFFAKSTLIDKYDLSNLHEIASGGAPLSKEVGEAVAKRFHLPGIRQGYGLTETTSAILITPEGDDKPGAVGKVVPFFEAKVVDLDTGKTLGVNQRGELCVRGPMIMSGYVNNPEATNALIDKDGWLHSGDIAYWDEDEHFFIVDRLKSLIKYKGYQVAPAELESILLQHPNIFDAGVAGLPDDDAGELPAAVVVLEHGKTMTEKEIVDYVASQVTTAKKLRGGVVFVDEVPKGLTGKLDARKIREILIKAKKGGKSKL
S16 F2sN tox cnf – S16 Schwann cell cytotoxicity, confirmatory | S16 Schwann cells viability, CellTiter-Glo ATP luminescence, 24 h | hit rate 7% among 690 | AID 1508641 | Potency, µM (highest dose often 57.5 µM), for inactives: top-dose activity change, negative = viability loss, actives largely listed as cytotoxic | shares compounds with PMP22 txn; note: potency is the fitted concentration of half-maximal effect; % is set by controls: 0 for no effect and ±100 for the full control effect
PMP22 txn conf – PMP22 transcription modulation, confirmatory. shares compounds with PMP22 txn. S16 Schwann cells Pmp22-F2sN, dual luciferase, 24 h. Potency, µM (doses to about 57.5 µM), without a hit: at the top dose activity change, negative = inhibition, hits mostly inhibitors. hit rate 22% among 690. AID 1508646; active = clear falling dose curves in both reporters; inconclusive = both reporters move, but less clearly or upward; inactive = either reporter flat; the % is the FLuc reporter signal; note: potency is the fitted concentration of half-maximal effect
PMP22 HiBiT cnf – rat PMP22 protein level modulation, confirmatory; 95 tested, under 10 active; shares compounds with PMP22 txn; Potency, µM (highest dose often 27.9 µM), without a hit: top-dose activity change, negative = inhibition, actives largely listed as inhibitors; S16 Schwann cells Pmp22-HiBiT, luminescence, 48 h; AID 1508647
Target sequence (P25094 whole entry, looked up): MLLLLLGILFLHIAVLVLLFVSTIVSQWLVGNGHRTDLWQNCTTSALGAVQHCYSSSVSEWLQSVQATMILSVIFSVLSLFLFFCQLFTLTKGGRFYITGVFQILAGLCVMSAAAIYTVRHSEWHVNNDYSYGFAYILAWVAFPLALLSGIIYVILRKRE
The depositor's hits bear a star; [ ] = remark or other dose. Unless noted, calls come from the whole dose curve; as a rule, active = well fitted curve in the direction sought with a large enough effect; inconclusive = small, poorly fitted or top-dose-only effect, or another doubt; inactive = no such curve, though single readings can be large; an effect the other way counts as inactive or inconclusive.

Screening COC(=O)c1c(-c2ccc(Cl)cc2)noc1N1CCN(c2cccc(C(F)(F)F)c2)CC1 returned p53null 32C kill -18%, p53null 39C kill 15%, SKOV3 invasion inconclusive, PMP22 txn 5.4µM*, S16 F2sN tox inconclusive, mTORC1 inh inconclusive, NLuc sat counter -1%, NLuc Km ctr -3%, FLuc counter 1%, S16 F2sN tox cnf inconclusive, PMP22 txn conf 16µM* and PMP22 HiBiT cnf 84%.
Screening Cc1oc(-c2ccc(Cl)cc2)nc1CN1CCCC(C(=O)NCCc2ccccc2)C1 (configuration not stated) returned p53null 32C kill -4%, p53null 39C kill -2%, SKOV3 invasion 2%, PMP22 txn 19µM*, S16 F2sN tox -13%, mTORC1 inh 4%, NLuc sat counter -10%, NLuc Km ctr -15%, FLuc counter -20%, S16 F2sN tox cnf inconclusive and PMP22 txn conf -29%.
For O=C(CCS(=O)(=O)c1nc(-c2ccc3c(c2)OCO3)cc(C(F)(F)F)n1)Nc1ccc(F)c(Cl)c1 the results were p53null 32C kill inconclusive, p53null 39C kill inconclusive, SKOV3 invasion inconclusive, PMP22 txn 13µM*, S16 F2sN tox inconclusive, mTORC1 inh -4%, NLuc sat counter -15%, NLuc Km ctr inconclusive, FLuc counter -7%, S16 F2sN tox cnf -16% and PMP22 txn conf inconclusive.
For COc1cccc(Nc2c(C(N)=O)cnc3c(C)cc(S(=O)(=O)c4cccc(C(=O)N(C)C)c4)cc23)c1 the results were SKOV3 invasion -9%[23.2 µM].
`COc1cccc(NC(=O)CSc2nc3c([nH]c4ccccc43)c(=O)n2-c2cc(C)cc(C)c2)c1` gave p53null 32C kill 8%, p53null 39C kill 13%, SKOV3 invasion -4%, PMP22 txn 52%, S16 F2sN tox -2% and mTORC1 inh -6%.
`CCn1c(C(=O)N(C2CC2)C2CC2)cc2c3c(ncn3C)c(Nc3cc(C)n(C)n3)nc21` gave SKOV3 invasion -5%.
`COc1ccc(NC(=O)c2cc3c(s2)-c2c(C)cccc2OC3)cc1Cl` gave p53null 32C kill -12%, p53null 39C kill -1%, SKOV3 invasion 20%, PMP22 txn 16µM*, S16 F2sN tox 28µM*, mTORC1 inh -3%, NLuc sat counter -8%, NLuc Km ctr -1%, FLuc counter -14%, S16 F2sN tox cnf inconclusive and PMP22 txn conf inconclusive.
Screening CCc1ccc(NC(=O)CSC2=Nc3ccccc3C3=NC(CCC(=O)NCc4ccccc4)C(=O)N23)cc1 (configuration not stated) returned p53null 32C kill -2%, p53null 39C kill 3%, SKOV3 invasion 8%, PMP22 txn -24%, S16 F2sN tox 7% and mTORC1 inh -8%.
`CN(C)CCOc1ccc(-c2nc(-c3ccc4c(c3)CCC4=NO)c(-c3ccncc3)[nH]2)cc1` gave SKOV3 invasion -4%.
For Cc1ccc(OCC(=O)Nc2ccc3[nH]c(=O)sc3c2)cc1 the results were p53null 32C kill 1%, p53null 39C kill -16%, SKOV3 invasion 6%, PMP22 txn 15µM*, S16 F2sN tox 15%, mTORC1 inh -10%, NLuc sat counter -13%, NLuc Km ctr -14%, FLuc counter -16%, S16 F2sN tox cnf 20% and PMP22 txn conf inconclusive.
For COc1ccc2c(c1)Cc1sc(NC(=O)c3cccc(C)c3)nc1-2 the results were p53null 32C kill 14%, p53null 39C kill -1%, SKOV3 invasion -10%, PMP22 txn -26%, S16 F2sN tox 1% and mTORC1 inh 1%.
For CN1CCc2c(n(Cc3ccc(C(=O)NO)cc3)c3ccccc23)C1 the results were SKOV3 invasion -8%.
Screening COc1ccc2c3n(c(=NC(=O)c4cccnc4)nc2c1OC)CCN3 returned SKOV3 invasion -8%.
For CCOc1ccc(C(=O)N2CCc3cc(OC)c(OC)cc3C2COc2ccc3c(C)cc(=O)oc3c2)cc1OCC (configuration not stated) the results were p53null 32C kill 12%, p53null 39C kill 0%, SKOV3 invasion -2%, PMP22 txn 13µM*, S16 F2sN tox -2%, mTORC1 inh -2%, NLuc sat counter -7%, NLuc Km ctr 5%, FLuc counter 5%, S16 F2sN tox cnf 1% and PMP22 txn conf -34%.
CCC(Sc1nc2ccccc2c2nc(-c3ccccc3)nn12)C(=O)Nc1cccc(OC)c1 (configuration not stated) was read as p53null 32C kill -7%, p53null 39C kill -3%, SKOV3 invasion -1%, PMP22 txn 13µM*, S16 F2sN tox inconclusive, mTORC1 inh 0%, NLuc sat counter -3%, NLuc Km ctr -3%, FLuc counter -3%, S16 F2sN tox cnf -25%, PMP22 txn conf 15µM* and PMP22 HiBiT cnf inconclusive.
